The list is not random: actives were taken first. Their share in the collection is about 2.2%.
rTrxR1 inhibitor = blocks rat thioredoxin reductase 1. Potency, µM (top dose mostly 114 µM), actives largely listed as inhibitors. 390,000 tested, 1% active. recombinant rTrxR1, NADPH fluorescence consumption, selenite substrate; note: nearly all actives have a fitted effect of over 65% in size
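Rat TrxR1 (90 nM in the dispensed reagent) was pre-reduced with 400 uM NADPH for 5 min at room temperature, then incubated with compound for 15 min. After 400 uM selenite was added, NADPH fluorescence (Ex 340/Em 450 nm) was followed for 8 min.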
BRCA1 expr up = increases BRCA1 expression; MCF7-BRCA1-FFLuc reporter, luminescence, 48 h; response scale: scaled: vehicle 0%, 10 µM genistein 100%; Potency, µM (top dose mostly 46.1 µM), actives largely listed as activators; 380,000 tested, 1.1% active; note: nearly all actives have a fitted effect of over 80% in size
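Compounds are tested at multiple concentrations on MCF7 BRCA1-luciferase reporter cells seeded at 2000 per well; after 48 h, a single luminescence end-point is taken and curves fitted to the normalized data.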
IDH1 R132H inh = blocks human mutant IDH1 R132H enzyme | O75874 | IDH1-R132H enzyme, NADPH consumption, diaphorase/resazurin fluorescence | Potency, µM (titrated, usually from 76.6 µM), usual class: inhibitors | 390,000 tested, 0.093% active | AID 602179; note: nearly all actives have a fitted effect of over 65% in size
Target sequence (O75874 whole entry R132H, stated change not applied): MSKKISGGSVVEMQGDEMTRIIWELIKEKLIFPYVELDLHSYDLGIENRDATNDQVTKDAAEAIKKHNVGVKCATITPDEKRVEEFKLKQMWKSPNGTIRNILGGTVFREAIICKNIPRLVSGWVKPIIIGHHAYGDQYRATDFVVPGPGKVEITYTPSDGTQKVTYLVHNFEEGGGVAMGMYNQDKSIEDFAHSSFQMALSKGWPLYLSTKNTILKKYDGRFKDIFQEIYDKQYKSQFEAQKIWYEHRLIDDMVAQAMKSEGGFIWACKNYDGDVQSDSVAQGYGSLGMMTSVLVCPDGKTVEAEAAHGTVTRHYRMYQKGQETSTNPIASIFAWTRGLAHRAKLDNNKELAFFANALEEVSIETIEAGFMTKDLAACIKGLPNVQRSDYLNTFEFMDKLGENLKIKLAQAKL
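IDH1-R132H (0.5 ug/mL) preincubated 30 min with compound, then NADPH (0.016 mM) and alpha-KG (2 mM) added; 80 min at RT, pH 7.5. Remaining NADPH coupled via diaphorase/resazurin to fluorescence (540/590 nm); concentration-response curves normalized to no-enzyme control.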
Giardia kill = kills Giardia lamblia; activity change, % at 7.66 µM, hits read low; 340,000 tested, 0.15% active; Giardia lamblia trophozoite viability; in the data active = activity change below about -80%; inconclusive = between about -30% and that limit;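 note: parasites exposed to compound for two days anaerobically before the ATP read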
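Trophozoites 100 cells/well + cpd; 48 hrs, 37 deg C, anaerobic. ATPLite 1-Step added, 15-30 min RT, luminescence read (ATP-based viability).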
IL2 activator = IL-2 activation | IL-2 activation reporter assay, cell-based qHTS; stimulated with anti-CD3/CD4/CD28 beads; in transgenic mouse T cells | activation, % (series mostly up to about 46 µM) | 360,000 tested, 0.065% active | AID 652025; in the data active = activation above about 50%; inconclusive = mostly about 30% to 49%
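EGFP and DsRed fluorescence is measured by plate cytometry in unstimulated transgenic mouse T cells exposed to compound for 60 minutes, then stimulated 18 hours at 37 degrees C with anti-CD3/anti-CD4 beads plus anti-CD28.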
TrxR1 substrate = substrates of rat thioredoxin reductase 1 | O89049 | purified TrxR1 substrate turnover, NADPH consumption readout | Potency, µM (highest dose often 114 µM) | 390,000 tested, 0.01% active; note: nearly all actives have a fitted effect of over 50% in size
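Rat TrxR1, dispensed at 90 nM, was prereduced with 400 uM NADPH (final) for 5 min at ~22 deg C, then incubated with compound 15 min before 400 uM selenite. A first-read NADPH fluorescence drop versus no-compound background flagged substrates.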
IDH1 autofl = autofluorescence interference, mutant IDH1 hit counter-screen | shares compounds with IDH1 R132H inh | Resorufin detection reagent fluorescence interference, cell-free | inhibition of signal, % at 51.2 µM | 750 tested, under 10 active
WT IDH1 inh = wild-type IDH1 (human) inhibition counterscreen; 750 tested, 9% active; Potency, µM (titrated, usually from 115 µM), actives largely listed as inhibitors; WT IDH1 enzyme, NADPH diaphorase/resazurin fluorescence; shares compounds with IDH1 R132H inh; note: nearly all actives have a fitted effect of over 55% in size
Target sequence (O75874 whole entry, looked up): as the sequence (O75874 whole entry R132H, stated change not applied) above, with H132R counted along it
IDH1 R132H conf = inhibits human mutant IDH1 enzyme in cherrypick confirmation | shares compounds with IDH1 R132H inh | IDH1 R132H enzyme, NADPH diaphorase/resazurin fluorescence | Potency, µM (highest dose often 76.6 µM), usual class: inhibitors | 750 tested, 83% active | AID 624002; note: nearly all actives have a fitted effect of over 50% in size
Hits are given with their value; 0 = inactive; ? = inconclusive; - = no result given; [ ] = dose if it differs, or a comment. Unless noted, calls come from the whole dose curve; as a rule, active = well fitted curve in the direction sought with a large enough effect; inconclusive = small, poorly fitted or top-dose-only effect, or another doubt; inactive = no such curve, though single readings can be large; an effect the other way counts as inactive or inconclusive.

SMILES	rTrxR1 inhibitor	BRCA1 expr up	IDH1 R132H inh	Giardia kill	IL2 activator	TrxR1 substrate	IDH1 autofl	WT IDH1 inh	IDH1 R132H conf
COc1cc(/C=C2/C(C)=C(C#N)c3nc(N)c(C#N)c(C)c32)ccc1OCC(=O)O	0	0	0	0	0	0	-	-	-
CCc1ccc(CNc2nc3nc(C)c(Cc4ccccc4)c(=O)n3[nH]2)cc1	0	-	0	-	-	0	-	-	-
CC(=O)Nc1ccc(C2=NNC(=NCC3CCCO3)SC2)cc1 (configuration not stated)	0	0	?	0	0	0	0	0	45µM
O=C(c1cccs1)N1CCN(Cc2ccccc2)CC1	0	0	0	0	0	0	-	-	-
COc1ccc(Cl)cc1N(C(=O)c1ccco1)C(C(=O)NC1CCCC1)c1cccnc1 (configuration not stated)	0	0	?	0	0	0	0	0	?
C[C@H](CO)N1C[C@H](C)[C@@H](CN(C)C(=O)Nc2ccc(C(F)(F)F)cc2)Oc2ccc(NC(=O)c3ccncc3)cc2C1=O	?	0	0	0	0	0	-	-	-
O=C(NCC(c1cccnc1)N1CCc2ccccc21)c1ccc(F)c(F)c1 (configuration not stated)	0	-	0	-	-	0	-	-	-
CCn1cc(C(=O)NCc2ccco2)c(=O)c2cc(S(=O)(=O)N3CC(C)CC(C)C3)ccc21 (configuration not stated)	0	0	5.2µM	0	0	0	0	0	2.5µM
Cc1ccc(S(=O)(=O)c2nc(S(=O)(=O)c3ccc(C)cc3)c(NCCCOC(C)C)s2)cc1	0	-	0	-	-	0	-	-	-
CCN(CC)C(=O)c1ccc2c(c1)N(Cc1c(F)cccc1Cl)C(=O)c1ccccc1S2	0	0	32µM	-	-	0	0	?	28µM
Cc1cccc2c1N(CCOc1ccc(C(C)(C)C)cc1)C(=O)C2=O	0	0	?	0	0	0	0	0	25µM
CC1=C(C#N)c2nc(N)c(C#N)c(C)c2/C1=C\c1ccc(-c2ccccc2C(=O)O)o1	0	0	?	0	0	0	0	25.1µM	35.5µM
C[C@H]1CN([C@@H](C)CO)C(=O)c2cccc(NS(=O)(=O)c3ccc(Cl)cc3)c2O[C@@H]1CN(C)CC1CCCCC1	0	0	45µM	0	0	0	0	0	32µM
O=C(NCCC1=CCCCC1)c1ccc2c(c1)N(Cc1ccccc1)C(=O)c1ccccc1S2(=O)=O	0	-	-	-	-	0	-	-	-
Cc1ccn2c(c1)nc(=O)c1cc(S(=O)(=O)N3CCCCC3)c(Cl)cc12	0	0	0	-	-	0	-	-	-
CCN(CC)S(=O)(=O)c1ccc2c(c1)N(CC(=O)Nc1cccc(C)c1C)C(=O)C1CCCN21 (configuration not stated)	0	-	0	-	-	0	-	-	-
Nc1nc(N)nc(-c2ccc([N+](=O)[O-])o2)n1	0	0	0	?	0	0	-	-	-
CCN(CC)S(=O)(=O)c1ccc2c(c1)N(CC(=O)Nc1ccc(Cl)cc1)C(=O)C1CCCN21 (configuration not stated)	0	-	?	-	-	0	0	0	28µM
C=CCn1cc(C(=O)NCc2ccco2)c(=O)c2cc(S(=O)(=O)N3CCCCCC3)ccc21	0	0[1.84 µM]	?	0	0	0	0	0	16µM
Cc1ccc(Cl)cc1N1CCN(CCCNC(=O)c2nnc(Cc3cccc(Cl)c3)o2)CC1	0[0.457 µM]	0	0	0	-	0	-	-	-
CC(C)(C)[C@@H]1C=C(C(=O)Nc2ccccc2)O[C@H](OCc2ccc(CO)cc2)C1	0	0	44.7µM	0	0	0	0	0	25.1µM
CC1CN(C(=O)N2CCC(C(=O)NC3CCCCCC3)CC2)c2cc(Cl)ccc2O1 (configuration not stated)	0	-	0	-	-	0	-	-	-
Cc1ccc(N(C(=O)Cc2c[nH]c3ccccc23)C(C(=O)NC2CCCCC2)c2ccco2)cc1 (configuration not stated)	0	0	?	0	0	0	0	0	6.3µM
Cc1ccc(C)c(Sc2ccc(NC(=O)CCl)cc2)c1	0	0	?	?	0	0	0	0	40µM
CCCC(=O)C1=C(c2cccc(OC)c2)N(C(=O)CCC)n2c(C)nnc2S1	0	-	45µM	-	-	0	0	0	45µM
O=C(NCc1ccco1)C(c1cccs1)N(C(=O)Cc1cccs1)c1ccccc1 (configuration not stated)	?	0	?	0	0	0	0	0	?
N#Cc1ccccc1Cn1cc(/C=C/[N+](=O)[O-])c2ccccc21	?	0	28.2µM	0	0	0	0	?	20µM
